From PubChem BioAssay (NCI)
The panel holds about 83,000 compounds, 20% with a hit somewhere; the sample as a whole holds those more often.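 Interpretation: 100, growth as untreated; towards 0, rising growth inhibition; 0, no net growth; 0 to -100, cell death. Compounds scoring below 10 were considered active.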 Values without a mark were called inactive. Calls of active or inactive are those of the source.

Key:
Test in all cases: NCI-60 one-dose screen, 48 h (100 = growth as untreated, 0 = no growth, -100 = all killed)
Conditions in all cases: 10 µM unless noted
HCT-15 colon = tested on: HCT-15 colon
HT29 colon = tested on: HT29 colon
SNB-75 CNS = tested on: SNB-75 CNS
SNB-19 CNS = tested on: SNB-19 CNS
U251 CNS = tested on: U251 CNS
PC-3 prostate = tested on: PC-3 prostate
SK-MEL-5 melanoma = tested on: SK-MEL-5 melanoma
UACC-62 melanoma = tested on: UACC-62 melanoma
LOX IMVI melanoma = tested on: LOX IMVI melanoma
SK-MEL-28 melanoma = tested on: SK-MEL-28 melanoma

Row | SMILES | growth (HCT-15 colon) | growth (HT29 colon) | growth (SNB-75 CNS) | growth (SNB-19 CNS) | growth (U251 CNS) | growth (PC-3 prostate) | growth (SK-MEL-5 melanoma) | growth (UACC-62 melanoma) | growth (LOX IMVI melanoma) | growth (SK-MEL-28 melanoma)
1 | COc1cc(N2CCC(N(C)C)CC2)ccc1Nc1ncc(Cl)c(Nc2ccccc2P(C)(C)=O)n1 | 7.34% (active) | -4.74% (active) | -82.5% (active) | 14.9% | 5.24% (active) | 26% | 16.5% | 16% | -60.3% (active) | 49.4%
2 | CN(C)C1CCN(C(=O)c2ccc(NC(=O)Nc3ccc(-c4nc(N5CCOCC5)nc(N5CCOCC5)n4)cc3)cc2)CC1 | 74.1% [2.5 µM] | -2.55% [2.5 µM] (active) | -51.7% [2.5 µM] (active) | 1.85% [2.5 µM] (active) | -10.5% [2.5 µM] (active) | 3.75% [2.5 µM] (active) | -39.1% [2.5 µM] (active) | -58.9% [2.5 µM] (active) | 0.487% [2.5 µM] (active) | -27.6% [2.5 µM] (active)
3 | Cc1ccc(-c2cc3c(SCC(=O)Nc4cc(C(F)(F)F)ccc4Cl)nccn3n2)cc1 | 20.1% | -18.8% (active) | 95.3% | 102% | 60% | 41.1% | 48.1% | 97.5% | – | 84.8%
4 | S=C(NCc1ccc2c(c1)OCO2)N1CCN(c2ncnc3c2oc2ccccc23)CC1 | 37.1% | 28.9% | 37.6% | 49.1% | 41.3% | 27.3% | -46% (active) | 31% | – | 52.9%
5 | CC[C@H](Nc1ncnc2nc[nH]c12)c1nc2cccc(F)c2c(=O)n1-c1ccccc1 | 88.9% | 50.4% | 25.8% | 71.5% | 77% | 50.9% | 80.2% | 39.1% | – | 69.3%
6 | Cc1nc2ccc(-n3ncc(C(=O)c4cc5ccccc5[nH]4)c3N)cc2[nH]1 | 30.9% | 23.1% | 39.9% | 48.2% | 24.4% | 41.1% | 32.8% | 43.5% | – | 69.7%
7 | C=CC(=O)Nc1cc2c(Nc3ccc(F)c(Cl)c3)ncnc2cc1C#CC(C)(C)N1CCN(C)CC1 | -78% (active) | -70.4% (active) | -99.8% (active) | -98.9% (active) | -94.8% (active) | -87.4% (active) | -98.4% (active) | -94.6% (active) | – | -96.9% (active)
8 | CC1=CC2c3oc(-c4ccccc4)c(C(=O)c4ccccc4)c3CNC2C=C1 (centres undefined) | 97.2% | 84.2% | 79.7% | 91.6% | 80.7% | 94% | 103% | 87.9% | – | 111%
9 | O=C(Nc1cccc(Cl)c1)Nc1ncc(CCNc2ncnc3ccsc23)s1 | 22.9% | 19.7% | 25.6% | 64.9% | 38.4% | 8.62% (active) | -52% (active) | -24.7% (active) | – | 33.5%
10 | O=c1sn(-c2cccc3ccccc23)c(=O)n1Cc1ccccc1 | 104% | 100% | 105% | 101% | 97.1% | 89.9% | 104% | 92.6% | 99.9% | 114%
11 | C=CC(=O)Nc1cc(Nc2nccc(-c3cn(C)c4ccccc34)n2)c(OC)cc1N(C)CCN(C)C | -63.9% (active) | -61.2% (active) | -6.88% (active) | -7.94% (active) | -72.7% (active) | -52.6% (active) | -96.5% (active) | -68.8% (active) | – | -87.2% (active)
12 | CCN1CCN(Cc2ccc(Cc3ncc(F)c(-c4cc(F)c5nc(C)n(C(C)C)c5c4)n3)nc2)CC1 | 32.9% | 13.2% | 21.2% | 47.8% | 45.7% | 38.7% | 34.2% | 69.1% | – | 64.4%
13 | CC(C)c1ccc(/C=N/Nc2nc3ccccc3s2)cc1 | 83.9% | 78.8% | 103% | 97.7% | 80.8% | 77.9% | 91.6% | 87% | – | 108%
14 | O=C(c1ccccc1)C(c1ccccc1)N1CCOCC1 (centres undefined) | 104% | 99.1% | 100% | 100% | 95.1% | 92.7% | 102% | 105% | – | 105%
15 | Cn1nccc1Nc1nccc(-c2ccn([C@H](CO)c3ccc(Cl)c(F)c3)c(=O)c2)n1 | 94.1% | 19.9% | 101% | 94.1% | 86.2% | 111% | 70.7% | 9.88% (active) | – | 16.9%
16 | COc1cc(Nc2ncc(F)c(Nc3ccc4c(n3)N(COP(=O)(O)O)C(=O)C(C)(C)O4)n2)cc(OC)c1OC | 21.4% | -0.77% (active) | -95.5% (active) | 31.4% | 29.5% | 33.5% | 43.8% | 18.8% | – | 45.6%
17 | N#Cc1c(-c2ccc(C(F)(F)F)cc2)c(F)c(NCCC2CCC(O)C2)n2c1nc1ccccc12 (centres undefined) | 49.6% | 17.8% | 68% | 78.3% | 61.4% | 37.8% | 61.8% | 72.7% | – | 61.8%
18 | Cn1ccnc1C(=O)/C=C/c1ccc(CC(=O)Nc2ccc(Br)cc2)cc1 | 5.5% (active) | 0.238% (active) | 8.2% (active) | 11.4% | 5.83% (active) | 23% | 62.9% | 33% | – | 92.3%
19 | CC(C)C1CCC(C)C(C2(C#N)C(N)=NC(N)=C2C#N)C1=O (centres undefined) | 101% | 96.2% | 84% | 101% | 99.7% | 86% | 101% | 102% | 92.5% | 107%
20 | CCc1cc2c(cc1N1CCC(N3CCOCC3)CC1)C(C)(C)c1[nH]c3cc(C#N)ccc3c1C2=O | 7.91% (active) | -58% (active) | -90.3% (active) | 20.2% | -19.5% (active) | 4.07% (active) | 10.2% | -16.4% (active) | – | -27.2% (active)
